“And” between values parts separate entries of the source, which are not always exact repeats. Equal values may be shown once. Compounds without any hit were thinned out: in the full panel of roughly 79,000, 15% have a hit. The source made the active and inactive calls. Rule as the data show it: active = growth inhibition above about 70%; inactive = the rest.
Columns and labels:
[1] = NCI Yeast Anticancer Drug Screen. Data for the rad50 strain (AID 155);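 also: 0% = growth of vehicle-only cultures of the same strain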; conditions: S. cerevisiae rad50 strain growth inhibition; at 50.0 µM; stronger effect = higher value
In short: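 Growth of the mutant yeast was measured after compound exposure and referenced to vehicle-treated cultures.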

[2] = NCI Yeast Anticancer Drug Screen. Data for the mec2-1 strain (AID 157); conditions: S. cerevisiae mec2-1 strain, at 50.0 µM, stronger effect = higher value
In short: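 Cells of the genetically defined mec2-1 yeast strain are incubated with test compound. Inhibition of growth is calculated against vehicle-treated controls.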

[3] = NCI Yeast Anticancer Drug Screen. Data for the sgs1 mgt1 strain (AID 161);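 also: 0% = growth of cultures given vehicle only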; conditions: S. cerevisiae sgs1 mgt1 strain, at 50.0 µM, stronger effect = higher value
In short: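 Test agents were incubated with a DNA-repair-mutant yeast strain. Growth was then read and compared against vehicle-treated controls.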

[4] = NCI Yeast Anticancer Drug Screen. Data for the cln2 rad14 strain (AID 165);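 also: 0% = growth equal to vehicle treated cultures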; conditions: S. cerevisiae cln2 rad14 strain, at 50.0 µM, stronger effect = higher value
In short: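 The screen exposed genetically defined yeast (cln2 rad14) to test compounds and scored growth inhibition relative to vehicle-treated controls.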

[5] = NCI Yeast Anticancer Drug Screen. Data for the bub3 strain (AID 167); conditions: S. cerevisiae bub3 mutant strain, at 50.0 µM, stronger effect = higher value
In short: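 Whole-cell yeast assay. The mutant strain was incubated with compounds, and growth inhibition was determined by comparison with vehicle-treated cells.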

[6] = NCI Yeast Anticancer Drug Screen. Data for the mlh1 rad18 strain (AID 175); conditions: S. cerevisiae mlh1 rad18 strain growth inhibition; at 50.0 µM; stronger effect = higher value
In short: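 Compound-treated yeast growth, normalised to vehicle controls. Strain bears defined DNA repair mutations.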

Measured: growth inhibition

C[N+](C)(C)CC(CC(=O)[O-])C1CC1 (stereo not given)
inactive: [1] 3.7% | [2] -7.8% | [3] -18.6% | [4] 2.1% | [5] -19.1% | [6] -19.1%

CC(C)OP(=O)(OC(C)C)C(=O)Nc1cc(Cl)ccc1Cl
inactive: [1] -23.5% | [2] 14.6% | [3] -6.35% | [4] -31% | [5] 15% | [6] -0.15%

O=C1OC(=O)C2C3C=CC(O3)C12 (stereo not given)
inactive: [1] -9.15% and -16.2% and 22.6% | [2] -14.2% and -0.8% and -0.1% | [3] -25.2% and 3.95% and 14.6% | [4] 6% and 1.55% and 10.6% | [5] -42.2% and -28.7% and 6.3% | [6] -6.4% and -16.8% and 19.6%

COc1ccc2c3c([nH]c2c1)C(C)N(C)CC3 (stereo not given)
inactive: [1] 16.4% | [2] 1.85% | [3] -10.7% | [4] -5.05% | [5] 43.4% | [6] -16.9%

CS(=O)(=O)OCCN(CCCl)c1cc(C(N)=O)c([N+](=O)[O-])cc1[N+](=O)[O-]
inactive: [1] -6.8% | [2] -5.5% | [3] 5.45% | [4] -16.4% | [5] -11.4% | [6] -1.65%

O=[N+]([O-])O.[Ce]
inactive: [1] 13.3% | [2] 3.35% | [3] 17.9% | [4] 5.8% | [5] 24.6% | [6] 4.15%

OC(c1ccccc1)C1CCCCN1 (stereo not given)
inactive: [1] -7.95% | [2] -7.2% | [3] 9.8% | [4] -12.3% | [5] 11.2% | [6] -17.6%

Cn1c(=S)[nH]n(CCOc2ccccc2)c1=S
inactive: [1] -7.15% | [2] -5.35% | [3] -5.85% | [4] -18.4% | [5] 3.45% | [6] -6.05%

Cc1nnc2cc3ccccc3cn12
inactive: [1] 21% | [2] 9.45% | [3] 26.4% | [4] 9.45% | [5] 21.9% | [6] 18.1%

O=S(=O)(c1ccccc1)N1C2CCCC21 (stereo not given)
inactive: [1] 14.1% | [2] 2.55% | [3] 7.05% | [4] -2.75% | [5] 7.5% | [6] -21.5%

COc1cc(Cl)c(OP(=O)(OC)OC)cc1Cl
inactive: [1] -3.8% | [2] 9.4% | [3] 12.3% | [4] -1.9% | [5] -1.05% | [6] 5.75%

C1CSCCO1.[Cu+2].[O-][Cl+3]([O-])([O-])O
inactive: [1] -7.6% | [2] -10.6% | [3] -0.4% | [4] -36.8% | [5] -37% | [6] -13.8%

Cc1ccc(CCl)c(O)c1
inactive: [1] -25.7% | [2] -14.6% | [3] -6% | [4] -12.5% | [5] 7.1% | [6] -0.8%

COP1(=O)Oc2ccccc2C(=O)C(C(F)(F)F)(C(F)(F)F)O1 (stereo not given)
inactive: [1] -16.9% | [2] -1.6% | [3] -15.8% | [4] 5.05% | [5] -20.2% | [6] -34.1%

CC(C)(C)N1OC1C(Cl)(Cl)Cl (stereo not given)
inactive: [1] -20.6% | [2] -9.55% | [3] -23% | [4] -18.3% | [5] -4.95% | [6] 10.4%

CC1=C(O)C(=O)[C@@H]2O[C@@H]2C1=O
inactive: [1] 42% | [2] 29.6% | [3] 43.8% | [4] 14% | [5] 31.3% | [6] -35.4%

O=S1(=O)N2CN3CCN(C2)CN1C3
inactive: [1] 36.5% | [2] 40.4% | [3] 31.4% | [4] -25.3% | [5] 12.1% | [6] 34%

ClCc1ccco1
inactive: [1] 0.35% | [2] 2.4% | [3] 10.6% | [4] -11.4% | [5] 23.6% | [6] 36.2%

[Ni+2].[O-]c1ccc(Cl)cc1C=NCc1ccccn1.[O-]c1ccc(Cl)cc1C=NCc1ccccn1
active: [1] 94.3% | [2] 96.7% | [3] 97.5% | [4] 86.9% | [5] 96.5% | [6] 97.5%

COC(=O)c1cccc(S(=O)(=O)F)c1
inactive: [1] -9.85% | [2] -5.05% | [3] -15.7% | [4] -13.4% | [5] 20.1% | [6] -28.4%

CC[N+](CC)(CC)CC
inactive: [1] -16.7% and -6.2% | [2] 2.1% and -17.7% | [3] 6.6% and -1.6% | [4] -10.4% and 2.05% | [5] 0.8% and -1.3% | [6] -15.8% and -4.9%

CC(C)CC(NC(=O)C(Cc1ccccc1)NC(=O)CNC(=O)CNC(=O)C(N)Cc1ccc(O)cc1)C(=O)O (stereo not given)
inactive: [1] 0.9% | [2] 2.85% | [3] -8.25% | [4] -7.5% | [5] -0.75% | [6] -11.2%

O=C(NC(CSC(c1ccccc1)(c1ccccc1)c1ccccc1)C(=O)O)OCc1ccccc1 (stereo not given)
active: [2] 99.5% | [3] 98.5%
inactive: [1] 63.7% | [4] 51.9% | [5] 47.6% | [6] 58.8%

[C-]#[O+].[C-]#[O+].[C-]#[O+].[C-]#[O+].[W].c1ccc([PH+](CC[PH+](c2ccccc2)c2ccccc2)c2ccccc2)cc1
inactive: [1] -2.9% | [2] 5.2% | [3] -10.4% | [4] -8% | [5] -7.5% | [6] 8.95%

Cc1ccc(Cl)c([N+](=O)[O-])c1
inactive: [1] -23.7% | [2] -52.5% | [3] -30.4% | [4] -3.25% | [5] -20.1% | [6] -9.75%

CCC1CN2CCC1CC2C(O)c1cc[n+]([O-])c2ccc(OC)cc12 (stereo not given)
inactive: [1] -11.7% | [2] 7.25% | [3] -7.6% | [4] 1.75% | [5] -8.05% | [6] -12.4%

CCC[C@H]1CCCCN1
inactive: [1] 27.1% | [2] 12.7% | [3] 23.4% | [4] 18.9% | [5] -13% | [6] 3.6%

CCCCCCNC(=O)C(C)Br (stereo not given)
inactive: [1] -7.35% | [2] 4.9% | [3] -0.55% | [4] -12.4% | [5] 9.95% | [6] 1.85%

CCN(CCCl)CCCCCNc1c2ccccc2nc2ccc(OC)cc12
active: [1] 84.5% | [2] 84.5% | [3] 83% | [4] 84.3% | [5] 78.8% | [6] 76%

N#Cc1cccc([N+](=O)[O-])c1
inactive: [1] -17.7% | [2] 0.3% | [3] -26.6% | [4] 30.8% | [5] -9.7% | [6] -18.9%

O=C1NC(=O)C(CC(Br)CBr)(c2ccccc2)C(=O)N1 (stereo not given)
inactive: [1] 16.6% | [2] -1.45% | [3] 20.8% | [4] 11.4% | [5] -0.75% | [6] 11.2%

[C-]#[O+].[C-]#[O+].[C-]#[O+].[C-]#[O+].[Cr].c1ccc([PH+](CC[PH+](c2ccccc2)c2ccccc2)CC[PH+](c2ccccc2)c2ccccc2)cc1
inactive: [1] 14.9% | [2] 3.75% | [3] -3.35% | [4] 32.2% | [5] 19.4% | [6] 6.2%

COc1cc2c(c(OC)c1OC)-c1ccc(O)c(=O)cc1[C@@H](NC(C)=O)CC2
inactive: [1] 24% and 43.6% | [2] 1.95% and 34.6% | [3] 54.9% | [4] 35.5% | [5] 62.5% | [6] 22.9% and -13.1%

CC(C)=CC1C(C(=O)OCc2ccc(Cl)c(Cl)c2)C1(C)C (stereo not given)
inactive: [1] 4.25% | [2] -2.5% | [3] 8.9% | [4] 16.9% | [5] 8.9% | [6] 5.25%

CC(N)C(O)c1ccc(O)cc1 (stereo not given)
inactive: [1] -14% | [2] -12% | [3] -21.1% | [4] -4.95% | [5] -39.2% | [6] -44%

COCCCCCC(=O)CP(=O)(OC)OC
inactive: [1] -7.15% | [2] -1.4% | [3] -1.2% | [4] -12.9% | [5] -6.4% | [6] 8.95%

O=C(O)c1ccccc1N=Nc1ccc(N(CCCl)CCCl)cc1
inactive: [1] 21.6% and 13.4% | [2] 14.2% and -11.7% | [3] 3.7% and -2.9% | [4] 10.8% and 20.6% | [5] 16.7% and -4.5% | [6] 31.1% and 8.15%

CCN(CC)C(=S)SCc1ccccc1OC(=O)NC
inactive: [1] -4.35% | [2] -8.6% | [3] 7.2% | [4] -43.5% | [5] 33.1% | [6] -5.95%

CC(C)(C)C1(C)CN(N=O)C(=O)O1 (stereo not given)
inactive: [1] -5.05% | [2] -9.7% | [3] -9.5% | [4] -26.1% | [5] 5.85% | [6] -15.5%

O=C(c1ccccc1)C1C(C(=O)c2ccccc2)N1Cc1ccccc1 (stereo not given)
inactive: [1] 5% and 21.4% | [2] 9.9% and 4.5% | [3] 3.8% and -9.95% | [4] 2.8% and -1.2% | [5] 27.2% and 9% | [6] -7.8% and 6.65%

CC(=O)OC1CC(OC2C(O)CC(OC3C(O)CC(OC4CCC5(C)C(CCC6C5CC(O)C5(C)C(C7=CC(=O)OC7)CCC65O)C4)OC3C)OC2C)OC(C)C1OC1OC(CO)C(O)C(O)C1O (stereo not given)
inactive: [1] 6.05% | [2] -15.4% | [3] -25.1% | [4] 5% | [5] 5.7% | [6] 10.6%

O=N[O-].O=N[O-].[Co].[NH2-].[NH2-].[NH2-].[NH2-]
inactive: [1] 0.1% | [2] -11.5% | [3] -3.5% | [4] -14.3% | [5] 2.15% | [6] 26.9%

CC(C)CC1N=C(N(C)N=O)OP1(=O)NNc1ncccn1 (stereo not given)
inactive: [1] -5.5% | [2] -14.9% | [3] -15.4% | [4] 6.65% | [5] 13.8% | [6] 13.9%

NC(Cc1cc([N+](=O)[O-])ccc1CN(CCCl)CCCl)C(=O)O (stereo not given)
inactive: [1] 41.5% | [2] 29.8% | [3] 42% | [4] 19.5% | [5] 40.1% | [6] 39.6%

COc1c2c(nc3ccccc13)-c1cc3c(c(=O)n1C2)COC(=O)C3(O)CC(=O)N1CCOCC1 (stereo not given)
inactive: [1] 9.5% | [2] -4.25% | [3] 0.2% | [4] 52.5% | [5] -6.5% | [6] 6.35%

From PubChem BioAssay (NCI)
